# Assays:
# Experiment in all cases: PBM; 200 nM protein, PBS
# Details in all cases: dsDNA, one strand shown
# SHOX [1] = biological target: SHOX (Homo sapiens, UniProt O15266 103-189)
# SHOX [2] = biological target: SHOX (Homo sapiens, UniProt O15266 103-189, R173C)
# HOXD13 [3] = biological target: HOXD13 (Homo sapiens, UniProt P35453 263-343, T313R)
# HOXD13 [4] = biological target: HOXD13 (Homo sapiens, UniProt P35453 263-343)
# HOXD13 [5] = biological target: HOXD13 (Homo sapiens, UniProt P35453 263-343, T313A)
# Sequence of HOXD13 (Homo sapiens, UniProt P35453 263-343, T313A) (P35453 263-343 T313A): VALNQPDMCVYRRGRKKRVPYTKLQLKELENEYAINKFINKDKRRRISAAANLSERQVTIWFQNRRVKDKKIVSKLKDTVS
# PITX2 = PITX2 (Homo sapiens, UniProt Q99697 72-157)
# ALX3 [6] = biological target: ALX3 (Homo sapiens, UniProt O95076 139-225, N203Q)
# Sequence of ALX3 (Homo sapiens, UniProt O95076 139-225, N203Q) (O95076 139-225 N203Q): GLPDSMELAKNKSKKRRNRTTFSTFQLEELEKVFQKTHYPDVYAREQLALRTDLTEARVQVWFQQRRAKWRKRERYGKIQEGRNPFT
# HOXC9 = HOXC9 (Homo sapiens, UniProt P31274 178-260, R222W)
# Sequence of HOXC9 (P31274 178-260 R222W): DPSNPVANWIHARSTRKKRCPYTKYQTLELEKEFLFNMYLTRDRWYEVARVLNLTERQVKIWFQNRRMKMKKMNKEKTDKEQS
# ALX3 [7] = biological target: ALX3 (Homo sapiens, UniProt O95076 139-225, N203S)
# Sequence of ALX3 (Homo sapiens, UniProt O95076 139-225, N203S) (O95076 139-225 N203S): as the sequence (O95076 139-225 N203Q) above, with Q65S counted along it
# ALX1 [8] = biological target: ALX1 (Homo sapiens, UniProt Q15699 118-204, L144V)
# Sequence of ALX1 (Homo sapiens, UniProt Q15699 118-204, L144V) (Q15699 118-204 L144V): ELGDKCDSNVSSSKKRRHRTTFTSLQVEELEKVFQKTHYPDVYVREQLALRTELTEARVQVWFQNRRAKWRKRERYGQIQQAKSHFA
# ALX1 [9] = biological target: ALX1 (Homo sapiens, UniProt Q15699 118-204, L144R)
# Sequence of ALX1 (Homo sapiens, UniProt Q15699 118-204, L144R) (Q15699 118-204 L144R): as the sequence (Q15699 118-204 L144V) above, with V27R counted along it
# ALX3 [10] = biological target: ALX3 (Homo sapiens, UniProt O95076 139-225)
# Sequence of ALX3 (Homo sapiens, UniProt O95076 139-225) (O95076 139-225): as the sequence (O95076 139-225 N203Q) above, with Q65N counted along it
# VAX1 [11] = biological target: VAX1 (Homo sapiens, UniProt Q5SQQ9 86-172)
# Sequence of VAX1 (Homo sapiens, UniProt Q5SQQ9 86-172) (Q5SQQ9 86-172): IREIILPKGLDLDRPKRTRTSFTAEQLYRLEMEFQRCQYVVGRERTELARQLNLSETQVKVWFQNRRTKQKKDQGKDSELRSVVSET
# ALX3 [12] = biological target: ALX3 (Homo sapiens, UniProt O95076 139-225, L168Q)
# Sequence of ALX3 (Homo sapiens, UniProt O95076 139-225, L168Q) (O95076 139-225 L168Q): as the sequence (O95076 139-225 N203Q) above, with L30Q, Q65N counted along it
# ALX3 [13] = biological target: ALX3 (Homo sapiens, UniProt O95076 139-225, L168V)
# Sequence of ALX3 (Homo sapiens, UniProt O95076 139-225, L168V) (O95076 139-225 L168V): as the sequence (O95076 139-225 N203Q) above, with L30V, Q65N counted along it
# VAX1 [14] = biological target: VAX1 (Homo sapiens, UniProt Q5SQQ9 86-172, T142I)
# Sequence of VAX1 (Homo sapiens, UniProt Q5SQQ9 86-172, T142I) (Q5SQQ9 86-172 T142I): as the sequence (Q5SQQ9 86-172) above, with T57I counted along it
# ALX1 [15] = biological target: ALX1 (Homo sapiens, UniProt Q15699 118-204)
# Sequence of ALX1 (Homo sapiens, UniProt Q15699 118-204) (Q15699 118-204): as the sequence (Q15699 118-204 L144V) above, with V27L counted along it
# VAX1 [16] = biological target: VAX1 (Homo sapiens, UniProt Q5SQQ9 86-172, K157R)
# Sequence of VAX1 (Homo sapiens, UniProt Q5SQQ9 86-172, K157R) (Q5SQQ9 86-172 K157R): as the sequence (Q5SQQ9 86-172) above, with K72R counted along it
# Sequence of HOXD13 (Homo sapiens, UniProt P35453 263-343, T313R) (P35453 263-343 T313R): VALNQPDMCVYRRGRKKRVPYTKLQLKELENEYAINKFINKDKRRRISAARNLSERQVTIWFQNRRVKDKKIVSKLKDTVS
# Sequence of SHOX (Homo sapiens, UniProt O15266 103-189) (O15266 103-189): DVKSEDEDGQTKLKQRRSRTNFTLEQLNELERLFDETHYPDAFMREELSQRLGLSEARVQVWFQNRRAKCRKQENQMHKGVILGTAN
# Sequence of SHOX (Homo sapiens, UniProt O15266 103-189, R173C) (O15266 103-189 R173C): as the sequence (O15266 103-189) above, with R71C counted along it
# Sequence of HOXD13 (Homo sapiens, UniProt P35453 263-343) (P35453 263-343): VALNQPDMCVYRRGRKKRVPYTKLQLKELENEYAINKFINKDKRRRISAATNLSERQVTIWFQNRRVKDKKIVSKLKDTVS
sequence,measurement,setting,value
CCGCGCCA,binding signal,SHOX [1],"7.12 upbm affinity estimate (log intensity, higher = more binding, comparable within an allelic series)"
same,binding signal,SHOX [2],"7.11 upbm affinity estimate (log intensity, higher = more binding, comparable within an allelic series)"
CCCAGCGC,binding signal,SHOX [1],"7.21 upbm affinity estimate (log intensity, higher = more binding, comparable within an allelic series)"
same,binding signal,HOXD13 [3],"9.41 upbm affinity estimate (log intensity, higher = more binding, comparable within an allelic series)"
same,binding signal,SHOX [2],"7.13 upbm affinity estimate (log intensity, higher = more binding, comparable within an allelic series)"
same,binding signal,HOXD13 [4],"9.38 upbm affinity estimate (log intensity, higher = more binding, comparable within an allelic series)"
same,binding signal,HOXD13 [5],"9.56 upbm affinity estimate (log intensity, higher = more binding, comparable within an allelic series)"
ACCCGCCC,binding signal,SHOX [1],"7.27 upbm affinity estimate (log intensity, higher = more binding, comparable within an allelic series)"
same,binding signal,SHOX [2],"7.22 upbm affinity estimate (log intensity, higher = more binding, comparable within an allelic series)"
TATTAGGA,binding signal,SHOX [1],"10.1 upbm affinity estimate (log intensity, higher = more binding, comparable within an allelic series)"
same,binding signal,PITX2,"9.87 upbm affinity estimate (log intensity, higher = more binding, comparable within an allelic series)"
CTCCGCCA,binding signal,SHOX [1],"7.21 upbm affinity estimate (log intensity, higher = more binding, comparable within an allelic series)"
same,binding signal,SHOX [2],"7.21 upbm affinity estimate (log intensity, higher = more binding, comparable within an allelic series)"
CCCCGAAC,binding signal,SHOX [1],"7.23 upbm affinity estimate (log intensity, higher = more binding, comparable within an allelic series)"
same,binding signal,SHOX [2],"7.26 upbm affinity estimate (log intensity, higher = more binding, comparable within an allelic series)"
ATATTAAA,binding signal,SHOX [1],"9.92 upbm affinity estimate (log intensity, higher = more binding, comparable within an allelic series)"
same,binding signal,ALX3 [6],"8.59 upbm affinity estimate (log intensity, higher = more binding, comparable within an allelic series)"
same,binding signal,HOXD13 [3],"10.7 upbm affinity estimate (log intensity, higher = more binding, comparable within an allelic series)"
same,binding signal,HOXC9,"11.1 upbm affinity estimate (log intensity, higher = more binding, comparable within an allelic series)"
same,binding signal,ALX3 [7],"8.68 upbm affinity estimate (log intensity, higher = more binding, comparable within an allelic series)"
CCCTCCTC,binding signal,SHOX [1],"7.26 upbm affinity estimate (log intensity, higher = more binding, comparable within an allelic series)"
same,binding signal,SHOX [2],"7.13 upbm affinity estimate (log intensity, higher = more binding, comparable within an allelic series)"
CGCTACCC,binding signal,SHOX [1],"7.24 upbm affinity estimate (log intensity, higher = more binding, comparable within an allelic series)"
same,binding signal,SHOX [2],"7.33 upbm affinity estimate (log intensity, higher = more binding, comparable within an allelic series)"
GGCCCAGA,binding signal,SHOX [1],"7.17 upbm affinity estimate (log intensity, higher = more binding, comparable within an allelic series)"
same,binding signal,SHOX [2],"7.12 upbm affinity estimate (log intensity, higher = more binding, comparable within an allelic series)"
CCCGGGGC,binding signal,SHOX [1],"7.23 upbm affinity estimate (log intensity, higher = more binding, comparable within an allelic series)"
same,binding signal,SHOX [2],"7.07 upbm affinity estimate (log intensity, higher = more binding, comparable within an allelic series)"
AGGTCCCC,binding signal,SHOX [1],"7.19 upbm affinity estimate (log intensity, higher = more binding, comparable within an allelic series)"
same,binding signal,SHOX [2],"7.17 upbm affinity estimate (log intensity, higher = more binding, comparable within an allelic series)"
CCAGAGGC,binding signal,SHOX [1],"7.17 upbm affinity estimate (log intensity, higher = more binding, comparable within an allelic series)"
same,binding signal,SHOX [2],"7.18 upbm affinity estimate (log intensity, higher = more binding, comparable within an allelic series)"
AATTAGGC,binding signal,SHOX [1],"11.6 upbm affinity estimate (log intensity, higher = more binding, comparable within an allelic series)"
same,binding signal,SHOX [2],"9.07 upbm affinity estimate (log intensity, higher = more binding, comparable within an allelic series)"
AGCCACCG,binding signal,SHOX [1],"7.07 upbm affinity estimate (log intensity, higher = more binding, comparable within an allelic series)"
same,binding signal,HOXD13 [3],"9.53 upbm affinity estimate (log intensity, higher = more binding, comparable within an allelic series)"
same,binding signal,SHOX [2],"7.05 upbm affinity estimate (log intensity, higher = more binding, comparable within an allelic series)"
same,binding signal,HOXD13 [4],"9.56 upbm affinity estimate (log intensity, higher = more binding, comparable within an allelic series)"
same,binding signal,HOXD13 [5],"9.66 upbm affinity estimate (log intensity, higher = more binding, comparable within an allelic series)"
CCAAACGG,binding signal,SHOX [1],"7.11 upbm affinity estimate (log intensity, higher = more binding, comparable within an allelic series)"
same,binding signal,SHOX [2],"7.21 upbm affinity estimate (log intensity, higher = more binding, comparable within an allelic series)"
CCGGGCGA,binding signal,SHOX [1],"7.31 upbm affinity estimate (log intensity, higher = more binding, comparable within an allelic series)"
same,binding signal,SHOX [2],"7.22 upbm affinity estimate (log intensity, higher = more binding, comparable within an allelic series)"
CAGCCGCG,binding signal,SHOX [1],"7.08 upbm affinity estimate (log intensity, higher = more binding, comparable within an allelic series)"
same,binding signal,ALX1 [8],"6.48 upbm affinity estimate (log intensity, higher = more binding, comparable within an allelic series)"
same,binding signal,ALX3 [6],"7.74 upbm affinity estimate (log intensity, higher = more binding, comparable within an allelic series)"
same,binding signal,SHOX [2],"7.07 upbm affinity estimate (log intensity, higher = more binding, comparable within an allelic series)"
same,binding signal,ALX1 [9],"6.44 upbm affinity estimate (log intensity, higher = more binding, comparable within an allelic series)"
same,binding signal,ALX3 [10],"7.7 upbm affinity estimate (log intensity, higher = more binding, comparable within an allelic series)"
same,binding signal,VAX1 [11],"7 upbm affinity estimate (log intensity, higher = more binding, comparable within an allelic series)"
same,binding signal,ALX3 [12],"7.68 upbm affinity estimate (log intensity, higher = more binding, comparable within an allelic series)"
same,binding signal,ALX3 [13],"7.67 upbm affinity estimate (log intensity, higher = more binding, comparable within an allelic series)"
same,binding signal,VAX1 [14],"7.24 upbm affinity estimate (log intensity, higher = more binding, comparable within an allelic series)"
same,binding signal,ALX1 [15],"6.47 upbm affinity estimate (log intensity, higher = more binding, comparable within an allelic series)"
same,binding signal,ALX3 [7],"7.74 upbm affinity estimate (log intensity, higher = more binding, comparable within an allelic series)"
same,binding signal,VAX1 [16],"7.13 upbm affinity estimate (log intensity, higher = more binding, comparable within an allelic series)"
CGGCCTCC,binding signal,SHOX [1],"6.98 upbm affinity estimate (log intensity, higher = more binding, comparable within an allelic series)"
same,binding signal,SHOX [2],"7.08 upbm affinity estimate (log intensity, higher = more binding, comparable within an allelic series)"

# — article PMC11006913
